# Test results reported in the supplement of paper PMC10981050.
# “And” between values parts separate entries of the source, which are not always exact repeats. Equal entries are not always repeated. Structures can show the parent of a compound that is named as a salt.
# Assays:
# Test in all cases: cell viability relative to vehicle control; higher = less cytotoxic
# Details in all cases: 10 µM
# K562 = tested on: K562
# Outline: (§1)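 CRISPR-edited SRSF2 P95 mutant and isogenic wild-type clones of four leukaemia lines were screened against Selleck bioactive, kinase and epigenetic probe libraries, with identity-inconsistent compounds removed. Compounds were acoustically dispensed into 384-well plates at a single 10 µM dose, with 2000 cells in 50 µL medium per well. After 48 h, supernatant was removed and CellTiter-Glo luminescence was read. Viability was expressed as percent of the on-plate DMSO vehicle control, analysed in Genedata Screener.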
# MARIMO = tested on: MARIMO
# Outline: as §1
# MOLM14 = tested on: MOLM14
# Outline: as §1
# OCI-AML2 = tested on: OCI-AML2
# Outline: as §1
Structure (SMILES),cell viability (K562; SRSF2 genotype: SRSF2 P95H/wt),cell viability (K562; SRSF2 genotype: SRSF2 wt/wt),cell viability (MARIMO; SRSF2 genotype: SRSF2 P95H/wt),cell viability (MARIMO; SRSF2 genotype: SRSF2 wt/wt),cell viability (MOLM14; SRSF2 genotype: SRSF2 P95H/wt),cell viability (MOLM14; SRSF2 genotype: SRSF2 wt/wt),cell viability (OCI-AML2; SRSF2 genotype: P95H/wt),cell viability (OCI-AML2; SRSF2 genotype: wt/wt)
Cc1cc(NC(=O)Nc2ccc(N(C)C)cc2)c2cc(F)cc(F)c2n1,89.9% and 95.8%,93.1%,98.3%,109%,102%,105%,83.8%,94.9%
CC(C)(C)c1cc(O)ccc1O,99.8% and 100%,93.8%,21.6%,0.51%,48%,54.4%,37.9%,29.7%
CC1(C)S[C@@H]2[C@H](NC(=O)[C@H](N)c3ccccc3)C(=O)N2[C@H]1C(=O)O [Ampicillin sodium],99% and 108%,102%,109%,109%,102%,107%,109%,95.7%
COc1ccc(-c2cc(=O)c3c(OC)c(OC)c(OC)c(OC)c3o2)cc1OC [Nobiletin (Hexamethoxyflavone)],94.6% and 90.6%,92.6%,79.1%,82.1%,83.3%,81.3%,74.5%,81.5%
O=c1oc2cc(O)ccc2s1 [Tioxolone],95.7% and 106%,105%,103%,101%,101%,103%,102%,97.4%
NCC(=O)CCC(=O)O [5-Aminolevulinic acid hydrochloride],94.7% and 105%,103%,109%,101%,99.1%,105%,108%,96.3%
O=C(O)C1=CO[C@@H](O[C@@H]2O[C@H](CO)[C@@H](O)[C@H](O)[C@H]2O)[C@@H]2C(CO)=CC[C@H]12 [Geniposidic acid],105% and 91.2%,93.8%,89.8%,105%,92.5%,91.6%,90.8%,107%
